Results taken from ChEMBL document CHEMBL2218924, “A broad activity screen in support of a chemogenomic map for kinase signalling research and drug discovery” (Biochem J, 2013).

Legend:
[1] = molecular target: Serine/threonine-protein kinase PLK3 (Homo sapiens) (UniProt Q9H4B4); settings: at 1 µM
[2] = molecular target: Serine/threonine-protein kinase PLK3 (Homo sapiens) (UniProt Q9H4B4); settings: at 10 µM
[3] = molecular target: T1, cAMP-dependent protein kinase catalytic subunit PRKX (Homo sapiens) (UniProt P51817); settings: at 1 µM
T1 sequence (whole entry): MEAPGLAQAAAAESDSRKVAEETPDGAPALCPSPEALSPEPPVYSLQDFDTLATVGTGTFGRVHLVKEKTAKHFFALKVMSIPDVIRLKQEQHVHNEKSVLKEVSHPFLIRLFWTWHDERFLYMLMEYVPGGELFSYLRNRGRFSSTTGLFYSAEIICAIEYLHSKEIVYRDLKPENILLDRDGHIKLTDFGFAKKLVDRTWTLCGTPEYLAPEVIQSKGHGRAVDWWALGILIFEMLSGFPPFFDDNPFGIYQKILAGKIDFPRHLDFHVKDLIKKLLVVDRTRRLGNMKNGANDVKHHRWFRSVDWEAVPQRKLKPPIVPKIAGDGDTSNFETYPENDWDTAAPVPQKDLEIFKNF

[4] = molecular target: T1, cAMP-dependent protein kinase catalytic subunit PRKX (Homo sapiens); settings: at 10 µM
[5] = molecular target: Protein-tyrosine kinase 2-beta (Homo sapiens) (UniProt Q14289); settings: at 1 µM
[6] = molecular target: Protein-tyrosine kinase 2-beta (Homo sapiens) (UniProt Q14289); settings: at 10 µM
[7] = molecular target: Receptor-interacting serine/threonine-protein kinase 2 (Homo sapiens) (UniProt O43353); settings: at 1 µM
[8] = molecular target: Receptor-interacting serine/threonine-protein kinase 2 (Homo sapiens) (UniProt O43353); settings: at 10 µM
[9] = molecular target: Rho-associated protein kinase 1 (Homo sapiens) (UniProt Q13464); settings: at 1 µM
[10] = molecular target: Rho-associated protein kinase 1 (Homo sapiens) (UniProt Q13464); settings: at 10 µM

Chain of Receptor-interacting serine/threonine-protein kinase 2 (Homo sapiens) (O43353 whole entry): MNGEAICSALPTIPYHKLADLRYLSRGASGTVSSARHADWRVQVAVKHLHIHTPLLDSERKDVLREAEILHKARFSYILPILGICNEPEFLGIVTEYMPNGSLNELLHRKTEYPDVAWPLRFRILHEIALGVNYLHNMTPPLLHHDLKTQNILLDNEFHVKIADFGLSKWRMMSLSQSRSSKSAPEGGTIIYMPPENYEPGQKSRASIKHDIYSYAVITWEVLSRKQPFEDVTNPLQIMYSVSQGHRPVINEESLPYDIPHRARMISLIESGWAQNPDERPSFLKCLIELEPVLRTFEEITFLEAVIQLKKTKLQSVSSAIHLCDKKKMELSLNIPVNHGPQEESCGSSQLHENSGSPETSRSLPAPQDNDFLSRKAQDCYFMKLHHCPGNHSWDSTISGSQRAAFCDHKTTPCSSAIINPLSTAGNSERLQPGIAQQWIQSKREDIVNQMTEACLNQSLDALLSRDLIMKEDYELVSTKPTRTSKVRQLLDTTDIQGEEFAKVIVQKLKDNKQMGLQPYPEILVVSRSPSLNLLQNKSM
Chain of Serine/threonine-protein kinase PLK3 (Homo sapiens) (Q9H4B4 whole entry, looked up): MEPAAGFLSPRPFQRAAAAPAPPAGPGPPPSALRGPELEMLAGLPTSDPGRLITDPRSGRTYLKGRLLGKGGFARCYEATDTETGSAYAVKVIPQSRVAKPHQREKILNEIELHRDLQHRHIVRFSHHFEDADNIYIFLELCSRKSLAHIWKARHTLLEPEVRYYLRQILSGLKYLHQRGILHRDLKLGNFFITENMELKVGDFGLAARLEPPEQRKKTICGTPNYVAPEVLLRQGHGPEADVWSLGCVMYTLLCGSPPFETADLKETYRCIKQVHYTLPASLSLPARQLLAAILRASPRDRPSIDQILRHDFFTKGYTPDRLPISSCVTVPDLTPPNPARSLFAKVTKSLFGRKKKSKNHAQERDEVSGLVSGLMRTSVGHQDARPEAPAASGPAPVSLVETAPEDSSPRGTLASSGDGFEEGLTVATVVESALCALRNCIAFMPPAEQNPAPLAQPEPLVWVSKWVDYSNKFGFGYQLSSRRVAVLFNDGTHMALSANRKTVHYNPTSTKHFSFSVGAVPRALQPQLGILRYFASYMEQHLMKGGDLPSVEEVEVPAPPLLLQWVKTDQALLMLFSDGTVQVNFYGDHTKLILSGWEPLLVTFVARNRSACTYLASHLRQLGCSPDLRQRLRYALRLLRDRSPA
Chain of Rho-associated protein kinase 1 (Homo sapiens) (Q13464 2-1354 limits assumed): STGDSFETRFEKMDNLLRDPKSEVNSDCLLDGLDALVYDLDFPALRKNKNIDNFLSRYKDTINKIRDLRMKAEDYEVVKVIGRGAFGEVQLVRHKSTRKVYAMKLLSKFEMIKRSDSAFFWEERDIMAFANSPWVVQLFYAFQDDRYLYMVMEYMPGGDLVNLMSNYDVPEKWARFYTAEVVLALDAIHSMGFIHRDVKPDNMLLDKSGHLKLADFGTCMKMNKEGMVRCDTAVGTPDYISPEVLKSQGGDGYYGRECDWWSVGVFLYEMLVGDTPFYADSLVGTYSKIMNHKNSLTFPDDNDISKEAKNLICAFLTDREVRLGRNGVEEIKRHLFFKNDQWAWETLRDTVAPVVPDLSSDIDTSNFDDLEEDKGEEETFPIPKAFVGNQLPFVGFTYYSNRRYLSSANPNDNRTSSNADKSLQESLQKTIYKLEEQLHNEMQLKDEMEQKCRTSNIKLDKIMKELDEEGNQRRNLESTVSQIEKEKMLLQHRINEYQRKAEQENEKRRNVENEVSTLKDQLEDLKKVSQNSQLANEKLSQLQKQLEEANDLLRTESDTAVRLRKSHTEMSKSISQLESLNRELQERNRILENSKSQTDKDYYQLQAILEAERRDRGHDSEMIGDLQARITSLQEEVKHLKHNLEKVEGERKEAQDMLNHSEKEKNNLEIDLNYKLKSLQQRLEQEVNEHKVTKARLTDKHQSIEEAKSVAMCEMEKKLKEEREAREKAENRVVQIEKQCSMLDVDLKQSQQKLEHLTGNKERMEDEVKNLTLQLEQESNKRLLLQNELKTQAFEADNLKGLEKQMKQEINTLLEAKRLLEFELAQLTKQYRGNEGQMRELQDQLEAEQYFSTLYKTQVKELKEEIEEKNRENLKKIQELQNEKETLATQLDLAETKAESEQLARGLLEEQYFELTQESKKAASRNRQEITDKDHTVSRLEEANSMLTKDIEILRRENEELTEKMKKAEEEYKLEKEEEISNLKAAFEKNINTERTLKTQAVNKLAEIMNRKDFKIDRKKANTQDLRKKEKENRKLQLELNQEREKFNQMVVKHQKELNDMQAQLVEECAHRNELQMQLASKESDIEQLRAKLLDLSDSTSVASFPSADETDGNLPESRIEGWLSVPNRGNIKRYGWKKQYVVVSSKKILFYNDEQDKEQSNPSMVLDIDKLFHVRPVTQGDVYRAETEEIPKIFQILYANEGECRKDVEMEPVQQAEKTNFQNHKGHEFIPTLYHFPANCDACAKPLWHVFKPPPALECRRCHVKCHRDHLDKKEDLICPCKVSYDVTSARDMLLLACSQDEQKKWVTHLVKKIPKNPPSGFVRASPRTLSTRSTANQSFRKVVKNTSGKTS
Chain of Protein-tyrosine kinase 2-beta (Homo sapiens) (Q14289 whole entry, looked up): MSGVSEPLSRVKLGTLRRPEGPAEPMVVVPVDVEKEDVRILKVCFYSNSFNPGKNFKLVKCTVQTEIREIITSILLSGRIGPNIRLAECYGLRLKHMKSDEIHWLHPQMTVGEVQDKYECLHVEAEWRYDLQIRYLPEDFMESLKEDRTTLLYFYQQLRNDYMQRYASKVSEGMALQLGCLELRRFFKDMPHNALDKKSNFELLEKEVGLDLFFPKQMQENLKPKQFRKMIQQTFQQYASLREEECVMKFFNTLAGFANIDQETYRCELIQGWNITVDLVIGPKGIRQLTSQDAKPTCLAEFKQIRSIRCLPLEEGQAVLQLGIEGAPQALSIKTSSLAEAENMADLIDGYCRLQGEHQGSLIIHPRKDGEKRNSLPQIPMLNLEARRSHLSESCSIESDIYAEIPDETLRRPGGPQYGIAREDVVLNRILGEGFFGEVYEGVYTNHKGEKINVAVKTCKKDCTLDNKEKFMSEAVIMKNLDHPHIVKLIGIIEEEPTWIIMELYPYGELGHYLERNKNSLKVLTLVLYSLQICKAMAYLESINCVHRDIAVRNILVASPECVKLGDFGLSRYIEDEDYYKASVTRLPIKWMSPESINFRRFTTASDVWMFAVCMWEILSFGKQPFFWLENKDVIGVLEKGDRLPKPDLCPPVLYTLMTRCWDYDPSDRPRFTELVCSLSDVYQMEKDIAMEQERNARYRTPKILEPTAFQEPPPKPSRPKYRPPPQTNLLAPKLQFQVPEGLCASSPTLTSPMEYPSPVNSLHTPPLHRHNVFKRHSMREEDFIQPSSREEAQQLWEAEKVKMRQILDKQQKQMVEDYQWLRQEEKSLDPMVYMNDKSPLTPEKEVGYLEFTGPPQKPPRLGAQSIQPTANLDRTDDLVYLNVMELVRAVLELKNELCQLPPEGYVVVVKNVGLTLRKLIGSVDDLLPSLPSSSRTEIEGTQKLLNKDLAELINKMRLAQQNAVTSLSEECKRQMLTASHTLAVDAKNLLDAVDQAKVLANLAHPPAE

SMILES | residual activity [1] | residual activity [2] [%] | residual activity [3] [%] | residual activity [4] [%] | residual activity [5] [%] | residual activity [6] [%] | residual activity [7] [%] | residual activity [8] [%] | residual activity [9] [%] | residual activity [10] [%]
COc1ccc(CNc2nc(N(CCO)CCO)nc3c2ncn3C(C)C)cc1 | 97% (inactive) | 95 | 95 | 101 | 83 | 85 | 83 | 78 | 121 | 109
O=C1NC(=O)/C(=C\c2ccc3nccnc3c2)S1 | 95% (inactive) | 85 | 67 | 27 | 124 | 103 | 56 | 21 | 109 | 107
CC(=O)O/N=C1\C(=C2\C(=O)Nc3cc(Br)ccc32)Nc2ccccc21 | 92% (inactive) | 99 | 77 | 93 | 79 | 32 | 92 | 84 | 123 | 119
COc1cccc(-c2cc(=O)c3ccccc3o2)c1N | 111% (inactive) |  | 90 | 33 | 106 | 112 | 92 | 106 | 117 | 100
CC(C)n1cnc2/c(=N/c3cccc(Cl)c3)nc(NCCO)[nH]c21 | 93% (inactive) | 57 | 82 | 65 | 56 | 18 | 77 | 68 | 113 | 82
Nc1cccc(-c2cc3c(Oc4cccc(O)c4)ncnc3[nH]2)c1 | 99% (inactive) | 74 | 85 | 70 | 25 | 5 | 18 | 11 |  | 97
CC#CC(=O)Nc1cc2c(Nc3ccc(F)c(Cl)c3)ncnc2cn1 | 96% (inactive) | 82 | 100 | 93 | 120 |  | 82 | 60 | 99 | 116
O=C1Nc2ccccc2/C1=C1/Nc2ccccc2/C1=N\OCCC(O)CO (centres undefined) |  |  | 66 | 41 | 7 | 2 | 58 | 50 | 114 | 98
CNc1cc2c(Nc3cccc(Br)c3)ncnc2cn1 | 90% (inactive) | 91 | 95 | 75 | 116 | 64 | 43 | 38 | 110 | 126
Cc1cccc(-c2[nH]c(C(C)(C)C)nc2-c2ccc3c(c2)OCO3)n1 | 98% (inactive) | 88 |  |  |  | 103 | 59 | 21 |  | 
Oc1ccc(Nc2nc(-c3ccc(Cl)cc3)cs2)cc1 | 100% (inactive) | 94 | 78 | 118 | 109 | 106 | 107 | 89 | 122 | 121
Cn1cc(/C=C2\C(=O)Nc3ccc(S(N)(=O)=O)cc32)c2ccccc21 | 100% (inactive) | 99 | 88 | 59 | 22 | 5 | 52 | 51 | 92 | 87
Cn1nc2c3c(cccc31)C(=O)c1ccccc1-2 | 100% (inactive) | 90 | 72 | 86 | 106 | 76 | 89 | 89 |  | 97
O=C1Nc2ccc(Br)cc2/C1=C\c1cc2c([nH]1)CCCC2 |  |  | 113 | 102 | 75 | 49 |  |  | 119 | 116
Oc1c2ccccc2c2c3c(cccc13)N=N2 | 94% (inactive) | 82 | 86 | 70 | 68 | 23 | 70 | 52 |  | 95
Oc1n[nH]c2nnc(-c3c(-c4ccccc4)nn4ccccc34)cc12 | 96% (inactive) | 89 | 86 | 81 | 102 | 88 | 87 | 85 | 121 | 104
O=C1NC(=O)c2cc(Nc3ccc(F)cc3)c(Nc3ccc(F)cc3)cc21 | 92% (inactive) | 80 | 90 | 48 | 119 | 81 | 76 | 42 | 108 | 123
N#Cc1cnc2cnc(NCc3cccnc3)cc2c1Nc1ccc(F)c(Cl)c1 |  | 96 | 95 | 87 | 66 | 45 | 100 | 96 | 37 | 19
C[C@@H](N)[C@H]1CC[C@H](C(=O)Nc2ccncc2)CC1 | 108% (inactive) | 96 | 72 | 24 |  |  | 96 |  | 77 | 31

SMILES | residual activity [1] | residual activity [2] [%] | residual activity [3] [%] | residual activity [4] [%] | residual activity [5] [%] | residual activity [6] [%] | residual activity [7] [%] | residual activity [8] [%] | residual activity [9] [%] | residual activity [10] [%]
Oc1ccc(-c2nc(-c3ccc(F)cc3)c(-c3ccncc3)[nH]2)cc1 | 109% (inactive) | 90 |  |  | 111 | 86 | 24 | 14 | 117 | 100
O=[N+]([O-])c1ccc(-c2nc(-c3ccc(F)cc3)c(-c3ccncc3)[nH]2)cc1 |  | 108 | 132 | 26 | 114 | 105 | 19 | 25 | 122 | 118
COc1cc2ncc(-c3ccccc3)nc2cc1OC | 95% (inactive) | 93 | 88 | 76 |  | 76 |  | 58 |  | 
CC[n+]1c(/C=C/N(C)c2ccccc2)n(-c2ccccc2)c2ccc(-c3nc4ccccc4s3)cc21 | 99% (inactive) | 103 | 108 | 63 | 139 | 83 | 93 | 88 | 110 | 102
Cc1cc(Nc2nc(-c3ccccc3)nc3ccccc23)n[nH]1 |  |  | 81 | 38 | 20 | 4 |  | 63 | 120 | 94
O=C(O)c1ccc2c3c1cccc3c(=O)n1c3ccccc3nc21 | 106% (inactive) | 98 | 84 | 68 | 88 | 42 | 96 | 82 | 113 | 80
N#CC(C#N)=C(N)/C(C#N)=C/c1ccc(O)cc1 | 79% (inactive) | 27 | 99 | 100 | 129 | 94 |  | 64 |  | 
c1ccc(-c2n[nH]cc2-c2ccnc3ccccc23)nc1 | 99% (inactive) | 94 | 96 | 94 | 109 | 96 | 29 | 16 |  | 127
COc1cc2ncnc(Nc3ccc(O)c(Br)c3)c2cc1OC | 92% (inactive) | 88 | 90 | 66 | 85 | 42 | 20 | 8 | 116 | 102
CCN(CC)C(=O)c1ccc(Nc2nc(OCC3CCCCC3)c3nc[nH]c3n2)cc1 | 101% (inactive) |  | 101 | 23 | 22 | 0 | 74 | 41 |  | 23
Cc1ccc(NC2=CC(=O)c3sc(C)nc3C2=O)cc1 | 97% (inactive) | 91 | 102 | 97 | 108 | 102 | 81 | 89 | 117 | 102
COc1cc2ncnc(Nc3ccc(NC(=O)c4ccccc4)cc3)c2cc1OC | 102% (inactive) | 97 |  | 91 | 134 | 75 | 110 | 77 |  | 
c1ccc2c(-c3ccncc3)c[nH]c2c1 | 91% (inactive) | 94 | 48 | 16 |  | 93 | 87 | 59 |  | 78
Ic1cccc(CSc2nnc(-c3ccncc3)o2)c1 | 87% (inactive) | 94 | 57 | 71 | 103 | 101 | 82 | 78 | 113 | 98
c1ccc(-c2n[nH]c3c2oc2ccccc23)cc1 | 100% (inactive) | 90 | 88 | 94 |  |  | 97 | 64 | 114 | 126
O=C(Nc1cccc(Nc2nccc(Nc3cccc(C(F)(F)F)c3)n2)c1)C1CC1 | 73% (inactive) | 88 | 103 | 51 | 55 | 12 | 69 | 71 | 106 | 127
O=C1NC(=O)c2c1c1c3ccccc3[nH]c1c1[nH]c3cc(Br)ccc3c21 | 96% (inactive) | 83 | 85 | 77 | 71 | 84 | 92 | 93 | 112 | 93
CC(=O)c1ccc(N2CCOCC2)cc1O | 90% (inactive) | 92 | 106 | 95 |  | 103 | 95 | 81 |  | 
